Experiment [1] has as its system E18 rat cortical neuron-glia co-culture. As to the kind of experiment: fiber score / MBP score (myelination specific beyond OL differentiation) (ratio); higher = more myelination-specific MBP alignment. Conditions: treatment time: 8 days (DIV5-DIV13). In outline: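 Reported values are fiber score (continuous MBP fiber length per Olig2+ nucleus) divided by MBP score (thresholded MBP area × intensity per Olig2+ nucleus). They come from primary E18 rat cortical co-cultures treated with library compounds at 1 or 5 µM in myelination medium from DIV5 to DIV13, then fixed in 4 % paraformaldehyde, immunostained for MBP and Olig2 with DAPI, and analysed over four 10X fields per well in duplicate wells.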

Experiment [2] has the same test system. As to the kind of experiment: myelination (MBP fiber length per Olig2+ nucleus), % of 1 µM DAPT response (DMSO = 0) (% of DAPT); higher = more myelination, active = 50 or more. Conditions: treatment time: 8 days (DIV5-DIV13). The essentials:
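Rat cortical co-cultures from E18 tissue were dissociated with papain and plated at 20,000 cells/well on 96-well plates coated with poly-d-lysine/laminin. From DIV5 to DIV13, library compounds were added at 1 or 5 µM in myelination medium. After fixation in 4 % paraformaldehyde, cultures were immunostained for MBP and Olig2 and counterstained with DAPI, and four 10X fields were analysed in each of duplicate wells. The myelination value is the length of continuous straight MBP fibers per Olig2+ nucleus, normalised so that 0.1 % DMSO is 0 and a 1 µM positive control is 100.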

Turning to `CC1=C(C(=O)O)N2C(=O)[C@@H](NC(=O)[C@H](N)c3ccccc3)[C@H]2SC1` [Cephalexin], the “fiber score / MBP score” value in experiment [1] (1 µM) came out at 0.963; in experiment [1] (5 µM), 0.986. Moreover, the myelination is -2.86 (inactive) in experiment [2] (1 µM) and -1.59 (inactive) in experiment [2] (5 µM).

With `O=C1Nc2ccc(Cl)cc2[C@@](C#CC2CC2)(C(F)(F)F)O1` [Efavirenz], the figures for the “fiber score / MBP score” value in experiment [1] (1 µM) and in experiment [1] (5 µM) were 0.744 and 0.712, respectively. The myelination in experiment [2] (1 µM) was -8.9 (inactive); in experiment [2] (5 µM), 11.1 (inactive).

Take `Clc1ccccc1CN1CCc2sccc2C1` [Ticlopidine]: the “fiber score / MBP score” value in experiment [1] (1 µM) turned out to be 0.477; in experiment [1] (5 µM) it was 0.662. Besides, the myelination in experiment [2] (1 µM) was -18.3 (inactive); in experiment [2] (5 µM), -14.2 (inactive).

With `COC(=O)CCc1ccc(OCC(O)CNC(C)C)cc1` (centres undefined) [Esmolol], the “fiber score / MBP score” value is 1.07 in experiment [1] (1 µM) and 0.988 in experiment [1] (5 µM). The myelination in experiment [2] (1 µM) was 2.16 (inactive); in experiment [2] (5 µM) it was -0.768 (inactive).

Consider `CCOC(=O)C1=C(C)NC(C)=C(C(=O)OC)C1c1cccc(Cl)c1Cl` (centres undefined) [Felodipine], for which the results for the “fiber score / MBP score” value in experiment [1] (1 µM) and in experiment [1] (5 µM) were 1.27 and 0.858, respectively. The myelination was 20.4 (inactive) in experiment [2] (1 µM) and 8.21 (inactive) in experiment [2] (5 µM).

For the molecule `Nc1ccc(S(=O)(=O)c2ccc(N)cc2)cc1` [Dapsone], the “fiber score / MBP score” value in experiment [1] (1 µM) is 0.932; in experiment [1] (5 µM), 0.925. The figures for the myelination in experiment [2] (1 µM) and in experiment [2] (5 µM) were -3.07 (inactive) and -4.22 (inactive), respectively.

As to `CN1CCN2c3ncccc3Cc3ccccc3C2C1` (centres undefined) [Remergil], the “fiber score / MBP score” value in experiment [1] (1 µM) is 0.819; in experiment [1] (5 µM) it was 0.663. Also, the myelination was 4.96 (inactive) in experiment [2] (1 µM) and -19.4 (inactive) in experiment [2] (5 µM).

As for `Oc1ncnc2[nH]ncc12` [Allopurinol], the results for the “fiber score / MBP score” value in experiment [1] (1 µM) and in experiment [1] (5 µM) were 1.01 and 0.903, respectively. The myelination in experiment [2] (1 µM) is 6.93 (inactive); in experiment [2] (5 µM), -0.27 (inactive).

Consider `OCCN1C[C@H](O)[C@@H](O)[C@H](O)[C@H]1CO` [Miglitol], for which the “fiber score / MBP score” value in experiment [1] (1 µM) is 0.881; in experiment [1] (5 µM), 0.788. Further, the myelination in experiment [2] (1 µM) was -7.81 (inactive); in experiment [2] (5 µM), -16.8 (inactive).

As to `NC(=O)N1c2ccccc2CC(=O)c2ccccc21` [Oxcarbazepine], the results for the “fiber score / MBP score” value in experiment [1] (1 µM) and in experiment [1] (5 µM) were 1.02 and 1.17, respectively. Besides, the myelination is 3.46 (inactive) in experiment [2] (1 µM) and 196 in experiment [2] (5 µM).

For the molecule `c1ccc2[nH]c(-c3cscn3)nc2c1` [Thiabendazole], the “fiber score / MBP score” value in experiment [1] (1 µM) was determined as 1.05; in experiment [1] (5 µM) it was 0.885. The values for the myelination in experiment [2] (1 µM) and in experiment [2] (5 µM) were 0.461 (inactive) and -0.348 (inactive), respectively.

Turning to `CC1(C)S[C@@H]2[C@H](NC(=O)[C@H](N)c3ccccc3)C(=O)N2[C@H]1C(=O)O` [Ampicillin], the figures for the “fiber score / MBP score” value in experiment [1] (1 µM) and in experiment [1] (5 µM) were 0.301 and 0.192, respectively. The myelination in experiment [2] (1 µM) is -16.3 (inactive); in experiment [2] (5 µM), -18.9 (inactive).

As to `CCc1nn(CCCN2CCN(c3cccc(Cl)c3)CC2)c(=O)n1CCOc1ccccc1` [Nefazodone], the “fiber score / MBP score” value in experiment [1] (1 µM) came to 0.932; in experiment [1] (5 µM) it was 0.76. Further, the myelination is 2.86 (inactive) in experiment [2] (1 µM) and 2 (inactive) in experiment [2] (5 µM).

For the molecule `COc1nc(C)nc(Cl)c1NC1=NCCN1` [Moxonidine], the figures for the “fiber score / MBP score” value in experiment [1] (1 µM) and in experiment [1] (5 µM) were 0.758 and 0.82, respectively. For the same molecule, the myelination was -10.8 (inactive) in experiment [2] (1 µM) and -21.6 (inactive) in experiment [2] (5 µM).

Turning to `CN1CCC(=C2c3ccccc3C=Cc3ccccc32)CC1` [Cyproheptadine], the “fiber score / MBP score” value is 0.58 in experiment [1] (1 µM) and 0.686 in experiment [1] (5 µM). Besides, the values for the myelination in experiment [2] (1 µM) and in experiment [2] (5 µM) were -14.7 (inactive) and -1.4 (inactive), respectively.

For `COC(=O)Nc1nc2cc(C(=O)c3ccccc3)ccc2[nH]1` [Mebendazole], the “fiber score / MBP score” value in experiment [1] (1 µM) was 0.624; in experiment [1] (5 µM) it was 0.207. In addition, the myelination in experiment [2] (1 µM) is 71.4; in experiment [2] (5 µM) it was -22.3 (inactive).

On to `CCOC(=O)O[C@]1(C(=O)OCCl)CC[C@H]2[C@@H]3CCC4=CC(=O)C=C[C@]4(C)[C@H]3[C@@H](O)C[C@@]21C` [Loteprednol etabonate], for which the “fiber score / MBP score” value in experiment [1] (1 µM) is 0.604; in experiment [1] (5 µM) it was 0.881. In addition, the values for the myelination in experiment [2] (1 µM) and in experiment [2] (5 µM) were -14.2 (inactive) and -1.58 (inactive), respectively.

Turning to `CC(=O)SCC(Cc1ccccc1)C(=O)NCC(=O)OCc1ccccc1` (centres undefined) [Racecadotril], the “fiber score / MBP score” value in experiment [1] (1 µM) stood at 0.715; in experiment [1] (5 µM), 0.943. Besides, the values for the myelination in experiment [2] (1 µM) and in experiment [2] (5 µM) were -48.7 (inactive) and -8.19 (inactive), respectively.

As for `Cc1ccc(O)c([C@H](CCN(C(C)C)C(C)C)c2ccccc2)c1` [Tolterodine], in experiment [1] (1 µM), the “fiber score / MBP score” value is 0.747. Moreover, in experiment [2] (1 µM), the myelination was -15.9 (inactive).

As to `Cc1c2oc3c(C)ccc(C(=O)N[C@@H]4C(=O)N[C@H](C(C)C)C(=O)N5CCC[C@H]5C(=O)N(C)CC(=O)N(C)[C@@H](C(C)C)C(=O)O[C@@H]4C)c3nc-2c(C(=O)N[C@@H]2C(=O)N[C@H](C(C)C)C(=O)N3CCC[C@H]3C(=O)N(C)CC(=O)N(C)[C@@H](C(C)C)C(=O)O[C@@H]2C)c(N)c1=O` [Dactinomycin], the myelination in experiment [2] (1 µM) and in experiment [2] (5 µM) was < -33.5 (inactive) in each case.

For the molecule `CN1[C@@H]2CC[C@H]1C[C@@H](OC(c1ccccc1)c1ccccc1)C2` [Benzatropine], the myelination in experiment [2] (1 µM) is < -84.9 (inactive).

For the molecule `CCOC(=O)C1=C(C)NC(C)=C(C(=O)OCC)C1c1ccccc1/C=C/C(=O)OC(C)(C)C` [Lacidipine], in experiment [1] (1 µM), the “fiber score / MBP score” value came out at 0.575. For the same molecule, the myelination in experiment [2] (1 µM) is -18.6 (inactive).

`COc1cccc2c1C(=O)c1c(O)c3c(c(O)c1C2=O)C[C@@](O)(C(=O)CO)C[C@@H]3O[C@H]1C[C@H](N)[C@H](O)[C@H](C)O1` [Adriamycin]: the myelination in experiment [2] (1 µM) was < -51.2 (inactive).

Turning to `OCCN1CCN(CCCN2c3ccccc3Sc3ccc(C(F)(F)F)cc32)CC1` [Fluphenazine], the “fiber score / MBP score” value in experiment [1] (1 µM) worked out at 0.784. In addition, the figures for the myelination in experiment [2] (1 µM) and in experiment [2] (5 µM) were 3 (inactive) and < -37.3 (inactive), respectively.

Turning to `CC(C)(O)c1ccccc1CC[C@@H](SCC1(CC(=O)O)CC1)c1cccc(/C=C/c2ccc3ccc(Cl)cc3n2)c1` [Montelukast], the “fiber score / MBP score” value in experiment [1] (1 µM) is 0.64. In addition, in experiment [2] (1 µM), the myelination was -10.2 (inactive).

For the molecule `CCCCc1nc(Cl)c(CO)n1Cc1ccc(-c2ccccc2-c2nnn[nH]2)cc1` [Losartan], in experiment [1] (1 µM), the “fiber score / MBP score” value was 0.8. Moreover, the myelination in experiment [2] (1 µM) is -14.1 (inactive).

`Clc1ccc(COC(Cn2ccnc2)c2ccc(Cl)cc2Cl)cc1` (centres undefined) [Econazole]: the “fiber score / MBP score” value in experiment [1] (1 µM) worked out at 0.731. In addition, the myelination in experiment [2] (1 µM) was 0.139 (inactive).

Source of the values: the supplement of paper PMC4840960.
